Most compounds without a hit are left out; they make up all but 11% or so of the library.
IMPase cell inh: qHTS Assay for Identifying the Cell-Membrane Permeable IMPase Inhibitors; Inositol monophosphatase 1 (Rattus norvegicus), P97697; 120,000 tested, under 10 active; inhibition (IP1 accumulation), % at 46.1 µM; CHO-M1 cells, IP1 accumulation, HTRF TR-FRET ratio; active = well fitted curve in the direction sought with a large enough effect in the signal ratio, not every such curve was filed as active; inconclusive = small, poorly fitted or top-dose-only effect, or a change in a side signal; inactive = no such curve, though single readings can be large or run the other way; the % refers to the signal ratio;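 note: cells stimulated with carbachol in lithium chloride buffer; plate controls were DMSO basal wells for no effect and reference inhibitor wells for full effect; higher means more IMPase inhibition seen as more IP1 and lower FRET ratio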
Target sequence (P97697 whole entry, looked up): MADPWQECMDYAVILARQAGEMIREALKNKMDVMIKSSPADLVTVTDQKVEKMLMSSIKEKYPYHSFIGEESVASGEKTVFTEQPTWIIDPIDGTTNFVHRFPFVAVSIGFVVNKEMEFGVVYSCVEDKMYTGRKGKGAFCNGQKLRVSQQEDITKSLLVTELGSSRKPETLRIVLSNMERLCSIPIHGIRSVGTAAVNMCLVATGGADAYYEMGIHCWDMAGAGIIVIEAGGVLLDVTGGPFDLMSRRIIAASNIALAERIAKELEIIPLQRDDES
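In this qHTS, compounds (final up to 46 uM) act on CHO-M1 cells that are then activated through the M1 receptor with carbachol, in pH 7.4 buffer containing 50 mM LiCl, for 30 min. IP1 accumulation is quantified by the IP-One immunoassay.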
ALDH1A1 inh: qHTS Assay for Inhibitors of Aldehyde Dehydrogenase 1 (ALDH1A1). Purified ALDH1A1, NADH fluorescence, propionaldehyde substrate. Potency, µM (titrated, usually from 75.3 µM), for inactives: at the highest dose activity, negative = inhibition, usual class: inhibitors. 220,000 compounds, 7.3% hits; active = well fitted inhibition curve with a large enough effect, not every such curve was filed as active; inconclusive = small, poorly fitted or top-dose-only effect, or another doubt; inactive = no such curve, though single readings can be large or run the other way;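 note: potency is the fitted concentration of half-maximal effect; plate controls were no enzyme wells and a reference inhibitor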
IMPase Li inh: qHTS Assay for Identifying the Cell-Membrane Permeable IMPase Inhibitors: Potentiation with Lithium | CHO-M1 cells, IP1 TR-FRET (IP-One), carbachol + lithium | Potency, µM (highest dose often 59.4 µM), inactives show top-dose activity, negative = IMPase inhibition, actives largely listed as inhibitors | 210,000 compounds, 0.35% hits | AID 1457, 2008;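 note: IP1 builds up when IMPase is blocked and the TR-FRET signal falls; potency is the fitted concentration of half-maximal effect; plate controls were basal vehicle for no effect and high inhibitor control for full effect; nearly all actives have a fitted effect of over 50% in size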
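CHO-M1, 2000 cells/well, 16–30 h culture; cpd + low Li+, 30 min 37C; lysis with d2-IP1/Eu-anti-IP1 Ab, 10 min RT; TR-FRET 665/620 ratio and 620 channel; AC50 via Hill.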
ALOX12 inhib: qHTS Assay for Inhibitors of 12-hLO (12-human lipoxygenase) | 150,000 compounds, 0.12% hits | purified 12-hLO, xylenol orange hydroperoxide absorbance | AID 1452, 2008 | Potency, µM (doses to about 57.1 µM), without a hit: at the highest dose activity change, negative = inhibition, actives largely listed as inhibitors; note: potency is the fitted concentration of half-maximal effect; nearly all actives have a fitted effect of over 55% in size
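Hydroperoxide output read as Fe(III)-xylenol orange absorbance, 573-to-405 nm ratio, after 30 min reaction with 40 uM arachidonic acid. Enzyme: 150 nM purified human 12hLO, 15 min compound preincubation; 25 mM Hepes pH 7.0, room temperature.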
PNC inhibitor: High Content Assay for Compounds that inhibit the Assembly of the Perinucleolar Compartment; PC3M PTB-GFP, PNC prevalence imaging, 16 h; stronger effect = lower value; activity change (PNC), negative = inhibition, % at 10 µM; 140,000 compounds, 3.1% hits;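 active = readout at or below -70, meaning at least 70% loss of cells showing the perinucleolar compartment, a nuclear body marking cancer cells; inconclusive = readout between -30 and a set limit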;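 note: plate controls were DMSO wells for no effect and camptothecin positive control wells for full effect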
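Compounds are pinned in duplicate onto adhered PC3M cells stably expressing GFP-tagged PTB and incubated 16 h at 37 C. Cells are then fixed, nuclei stained with Hoechst, and PNC-positive cells counted.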
HPGD block: qHTS Assay for Inhibitors of HPGD (15-Hydroxyprostaglandin Dehydrogenase) | purified HPGD, NADH fluorescence kinetic, PGE2 substrate | Potency, µM, inactives show at the top dose activity change, negative = inhibition, actives largely listed as inhibitors | 150,000 compounds, 4.3% hits | AID 894, 2007; active = well fitted inhibition curve with a large enough effect, not every such curve was filed as active; inconclusive = small, poorly fitted or top-dose-only effect, or another doubt; inactive = no such curve, though single readings can be large or run the other way; note: potency is the fitted concentration of half-maximal effect
Target sequence (P15428 whole entry, looked up): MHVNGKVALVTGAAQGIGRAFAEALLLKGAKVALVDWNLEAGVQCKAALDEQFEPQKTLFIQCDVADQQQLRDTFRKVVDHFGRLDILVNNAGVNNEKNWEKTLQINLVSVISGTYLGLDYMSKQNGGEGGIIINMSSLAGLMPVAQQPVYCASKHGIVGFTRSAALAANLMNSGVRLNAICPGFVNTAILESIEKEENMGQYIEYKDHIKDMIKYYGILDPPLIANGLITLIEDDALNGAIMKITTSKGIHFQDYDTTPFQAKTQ
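NADH formation kinetics: reaction with 30 uM PGE2 and 1 mM NAD+ (final), 20 nM enzyme, Tris-HCl pH 8 with Tween 20, after 15 min compound preincubation at room temperature. Fluorescence change, last versus first of five reads.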
* = called active by the depositor; ? = inconclusive; nt = no result shown; [ ] = remark or other dose. Unless noted, calls come from the whole dose curve; as a rule, active = well fitted curve in the direction sought with a large enough effect; inconclusive = small, poorly fitted or top-dose-only effect, or another doubt; inactive = no such curve, though single readings can be large; an effect the other way counts as inactive or inconclusive. Unless noted, % is set by controls: 0 for no effect and ±100 for the full control effect.

SMILES | IMPase cell inh | ALDH1A1 inh | IMPase Li inh | ALOX12 inhib | PNC inhibitor | HPGD block
CC(=O)c1cc2c(cc1NC(=O)CN1CCCCCCC1)OCO2 | 8.8 | 10µM* | 7.3% | -9.4% | 18.3 | -10.0%
CC(C)CSc1n[nH]c(N)n1 | nt | 7.9% | 2.2% | nt | nt | nt
CCCC12CN3CCN(CC(C3)/C1=N\NC(=O)c1ccc(C(C)(C)C)cc1)C2 | -2.1 | 31.6µM* | -2.6% | 2.2% | -26.2 | 1.0%
COc1ccc(Nc2nc(-c3sc(NC(C)=O)nc3C)cs2)cc1 | -3.5 | 31.6µM* | 9.5%[38.3 µM] | -10.8% | -11.6 | ?
CCC(=O)c1ccccc1OCCCN1C(=O)NC(C)(C)C1=O | 3.9 | 10µM* | 3.0%[38.3 µM] | -0.3% | -11.1 | -10.7%
COc1ccc(O[C@H]2C=C[C@@H](c3ccccc3)O[C@H]2COC(=O)CC/C(C)=N\OC[C@@H](O)[C@H]2O[C@H]3OC(C)(C)O[C@H]3[C@@H]2O)cc1 | nt | 7.6%[13.5 µM] | nt | nt | nt | nt
Cc1ccc(-c2c(C#N)c(N)n3c(nc4ccccc43)c2C#N)cc1 | 0.3 | 18.9µM* | -22.7% | -5.7% | 13.6 | ?
Cc1c(NS(=O)(=O)c2ccc(C(C)(C)C)cc2)c(=O)n(-c2ccccc2)n1C | 1.6 | nt | nt | nt | nt | nt
CCCCCCC(=O)N(O)C1CC(=O)N(c2ccc(Br)cc2)C1=O (stereo not drawn) | 8.6 | 0.562µM* | -5.9%[38.3 µM] | ? | ? | 7.08µM*
CC(=O)Nc1ccc(S(=O)(=O)Nc2nc3ccccc3nc2N2CCc3ccccc3C2)cc1 | nt | 11.2µM* | 3.5% | -3.4% | 40.7 | -23.7%
CCOc1cccc(C(=O)NC(=S)Nc2cccc(NC(=O)c3ccccc3Cl)c2)c1 | nt | 1.41µM* | -13.4% | ? | 29.7 | -26.6%
CN(C)c1nc(C(=O)NN)nc(N(C)C)n1 | 6.6 | 12.6µM* | 22.8%[38.3 µM] | 4.8% | -25.4 | -6.4%
O=C(COC(=O)C1CC1)NC(=O)NCc1ccccc1 | nt | 8.7% | -1.6% | nt | nt | nt
CCOC(=O)c1sc(=S)n(-c2ccccc2)c1N | -7.0 | ? | -5.8% | 14.1% | -19.5 | -24.8%
CC(=O)C1=C(O)C(=O)N(c2cccnc2)C1c1ccc(Cl)cc1 (stereo not drawn) | 4.7 | ? | 6.31µM* | -3.2% | -21.2 | -29.4%
CN(C)CCCSc1nc2ccccc2[nH]1 | nt | 21.3%[13.5 µM] | -3.2% | -5.7%[11.4 µM] | nt | 2.4%
Oc1ccccc1Nc1nc(-c2ccccc2)c2cc(Cl)ccc2n1 | 6.4 | nt | nt | nt | nt | nt
COC(=O)[C@@]1(Cc2ccccc2)[C@H]2c3cc(C(=O)N4CCCC4)n(CC4CC4)c3C[C@H]2CN1C(=O)c1ccccc1 | nt | -1.9% | 12.2% | -3.0% | nt | -9.7%
COCCNC(=O)c1cnn2c1NC(c1ccco1)CC2C(F)(F)F (stereo not drawn) | 0.2 | ? | 9.4% | -0.6% | -4.0 | 25.1µM*
COC(=O)C1=C(C(=O)c2ccccc2)C(c2cccs2)n2nnnc2N1 (stereo not drawn) | -1.4 | 22.4µM* | -9.4%[38.3 µM] | -3.9% | ? | -6.5%
COc1ccc(S(=O)(=O)N(C)CC(=O)NCc2ccco2)cc1 | -4.0 | 35.5µM* | -12.5%[38.3 µM] | -1.2% | 10.6 | -18.8%
CCOc1ccc(Br)cc1S(=O)(=O)Nc1nc(CN2CCOCC2)nc2sc(C)c(C)c12 | -10.5 | 12.6µM* | 2.3%[38.3 µM] | -8.6% | ? | -5.1%
O=C(Oc1nsnc1N1CCOCC1)N1CCOCC1 | 7.3 | -3.4% | 2.2%[38.3 µM] | -4.0% | 10.1 | -12.3%
COCC(=O)N1CCC[C@@]2(CCN(c3ncccn3)C2)C1 | nt | -7.2% | 6.4% | -1.5% | nt | -15.9%
Cc1cccc(C)c1NC(=O)NC1CC2CCC(C1)N2Cc1cccs1 (stereo not drawn) | -2.4[1.84 µM] | -17.8% | 38.0%[38.3 µM] | -2.8% | -83.5* | -3.4%

Source: PubChem BioAssay
